# Sampled rows, rich in hits. Any-hit rate of the full collection: about 1.6%.
# ALOX12 inh = ALOX12 (human) lipoxygenase inhibition. P18054. purified 12hLO, xylenol orange hydroperoxide absorbance. Potency, µM (doses to about 108 µM), for inactives: at the top dose activity change, negative = inhibition, hits mostly inhibitors. 580,000 compounds, 1.1% hits. AID 1671190; note: % is set by controls: 0 for no effect and ±100 for the full control effect
# Target sequence (P18054 whole entry, looked up): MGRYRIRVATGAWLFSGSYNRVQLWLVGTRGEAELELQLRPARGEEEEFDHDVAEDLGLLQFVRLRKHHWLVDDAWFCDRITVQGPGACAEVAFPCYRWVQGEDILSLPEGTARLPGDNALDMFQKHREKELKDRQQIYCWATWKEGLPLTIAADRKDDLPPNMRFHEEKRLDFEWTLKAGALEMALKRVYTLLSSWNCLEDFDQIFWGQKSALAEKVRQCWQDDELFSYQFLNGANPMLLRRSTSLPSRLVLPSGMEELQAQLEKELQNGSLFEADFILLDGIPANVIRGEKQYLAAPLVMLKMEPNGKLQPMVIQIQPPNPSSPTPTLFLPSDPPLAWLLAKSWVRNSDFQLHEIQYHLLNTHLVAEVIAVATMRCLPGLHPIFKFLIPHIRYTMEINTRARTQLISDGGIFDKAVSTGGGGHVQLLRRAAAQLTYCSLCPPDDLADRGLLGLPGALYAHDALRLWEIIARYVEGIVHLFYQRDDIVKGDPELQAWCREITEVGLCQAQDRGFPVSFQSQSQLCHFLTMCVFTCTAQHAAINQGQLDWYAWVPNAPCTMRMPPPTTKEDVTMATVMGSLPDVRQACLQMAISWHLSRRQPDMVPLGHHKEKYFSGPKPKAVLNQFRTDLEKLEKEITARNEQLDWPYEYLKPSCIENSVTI
#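 Hydroperoxide product was detected by ferrous iron/xylenol orange as the 573 to 405 nm absorbance ratio. Arachidonic acid at 40 uM (final) was turned over for 30 min at room temperature by 150 nM human 12hLO, pH 7.0 Hepes buffer, after 15 min compound preincubation.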
# gsp antag = antagonizes gsp, the McCune-Albright syndrome mutation. gsp-mutant cells, cAMP HTRF, 30 min. Potency, µM (titrated, usually from 76.9 µM), for inactives: at the top dose activity change, negative = inhibition, actives largely listed as inhibitors. 340,000 compounds, 0.4% hits; calls by dose curve; cell line not stated here;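 note: intracellular cAMP measured with PDE inhibitor Ro 20-1724 present during compound exposure; % is set by controls: 0 for no effect and ±100 for the full control effect; nearly all actives have a fitted effect of over 65% in size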
#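 Measurement of cellular cAMP by homogeneous time-resolved fluorescence following a 30 min compound exposure at 37C. The PDE inhibitor […] was present throughout; the assay buffer was DPBS with 0.05% BSA and 0.005% Tween 20.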
# FUS yeast rescue = suppressors of FUS proteinopathy in yeast. S. cerevisiae FUS-expressing, growth rescue, OD600, 24 h. Potency, µM (doses to about 76.6 µM), actives largely listed as activators. 390,000 compounds, 0.24% hits. AID 1347120;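 note: plate controls were DMSO vehicle for no effect and reference control for full effect; nearly all actives have a fitted effect of over 55% in size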
#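 Read-out: OD at 600 nm after 24hr at 30C, reporting rescue of FUS-induced yeast toxicity. Cells at OD 0.005 in galactose (2%) minimal medium; compounds tested in a dilution series; CP55940 titration from 92uM final as control.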
# Mito fusion yeast = inhibitors of mitochondrial division or activators of mitochondrial fusion. S. cerevisiae fusion-defective mutant growth rescue, CellTiterGlo 48 h. Potency, µM (series often up to 46.1 µM), for inactives: top-dose growth rescue (activation), usual class: activators. 320,000 compounds, 0.23% hits; note: % of control where 0% means no effect; nearly all actives have a fitted effect of over 45% in size
#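 S. cerevisiae fusion-defective temperature-sensitive mutants (e.g. fzo1-1, mgm1-5) grown 48 h at 37C in YPEG (ethanol/glycerol non-fermentable) medium with 23 nl compound per well; growth rescue read as CellTiterGlo luminescence.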
# gsp ag = activates gsp, the McCune-Albright syndrome mutation; gsp mutant cells, cAMP HTRF, 30 min; Potency, µM (titrated, usually from 76.9 µM), for inactives: at the top dose activation (cAMP increase), actives largely listed as activators; 340,000 compounds, 0.13% hits; AID 624287; active = well fitted activation curve with a large enough effect; inconclusive = small, poorly fitted or top-dose-only effect, or another doubt; inactive = no such curve, though single readings can be large or run the other way; cell line not stated here;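 note: phosphodiesterase inhibitor Ro 20-1724 added with compounds to block cAMP breakdown; nearly all actives have a fitted effect of over 60% in size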
#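 Cells in DMEM/10% FBS with G418 were pretreated with compounds in DMSO plus […] (300 uM stock) for 30 min at 37C. cAMP was measured by HTRF (cAMP-d2 plus anti-cAMP antibody-K) after 30 min at room temperature.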
# Active calls of the source: *; i = inactive; u = inconclusive; x = no result given; [ ] = dose if it differs, or a comment. Unless noted, calls come from the whole dose curve; as a rule, active = well fitted curve in the direction sought with a large enough effect; inconclusive = small, poorly fitted or top-dose-only effect, or another doubt; inactive = no such curve, though single readings can be large; an effect the other way counts as inactive or inconclusive. Potency is the fitted concentration of half-maximal effect.
SMILES,ALOX12 inh,gsp antag,FUS yeast rescue,Mito fusion yeast,gsp ag
COc1ccc(NC(=O)Cc2c(C)c3c(OC)cc(C)cc3oc2=O)c(OC)c1,42.6%,x,x,x,x
OCc1nc2ccccc2n1Cc1c(F)cccc1Cl,0.0%,11.1%,i,4.2%,1.3%
Cc1ccc(NC2=C(Cl)C(=O)OC2OC(=O)c2ccc(C)cc2)cc1 (stereo not given),7.94µM*,-1.5%,i,-2.4%,42.6%[15.4 µM]
COc1cc(SC)ccc1C(=O)OC(C(=O)c1ccccc1)c1ccccc1 (stereo not given),-3.1%,x,x,x,x
CC(=O)NC(CSc1cc(C)nc2ccc(Br)cc12)C(=O)O (stereo not given),9.0%,25.2%,i,2.9%,2.82µM*
Cc1nc2ncnn2c(N2CCCC(C(=O)Nc3ccc4c(c3)CCC4)C2)c1C (stereo not given),-18.0%,39.8µM*,i,-9.1%,u
O=C(O)c1cccc(NC(=S)NC(=O)c2ccc(-c3ccccc3)cc2)c1,u,-12.6%,i,-6.9%,-31.2%
CCCN1C(=O)[C@@H]2[C@@H](CCN2C(=O)CSCC(=O)O)N(Cc2cccs2)C1=O,31.6µM*,x,x,x,x
CC1CCCCC1NC(=S)Nc1ccc(SC(F)F)cc1 (stereo not given),31.6µM*,-3.2%[15.4 µM],i,-6.5%,-32.3%
CCOc1ccc(C2C(C(=O)Nc3ccccc3)=C(C)N=c3s/c(=C/c4cccc(OCC(=O)O)c4)c(=O)n32)cc1 (stereo not given),u,u,u,3.8%,-15.1%[15.4 µM]
Cc1cc(C)c2cc(CN(CCN3CCCC3)C(=O)Nc3ccc(F)cc3)c(=O)[nH]c2c1,437.5%,8.1%,u,1.7%,0.1%
Cc1ccc(C)c2[nH]c(=O)c(CN(CCN3CCCC3)C(=O)Nc3cccc(Cl)c3)cc12,-13.2%,2.8%,35.5µM*,-0.2%,6.6%
CC(C)NC(=O)C(=O)NCCC1CCCC1,-32.8%,x,x,x,x
COC(=O)[C@@]1(Sc2ccc(C)cc2)CC(=O)N[C@@H]1c1ccco1,39.8µM*,x,i,x,x
COc1ccccc1CNC(=O)CCCc1nnc2n(C)c(=O)c3sccc3n12,1.0%,-2.4%,i,0.7%,14.1µM*
S=C(Nc1ccccc1)Nc1nc2ccccc2n1CCOc1ccc(Br)cc1,28.2µM*,11.5%,i,-12.0%,10.4%
COc1ccc(-n2nc(C3CCCN(C(=O)C4CC4)C3)[nH]c2=O)cc1 (stereo not given),17.8µM*,x,x,x,x
COc1cccc(-n2sc3c(c2=S)-c2cc(OC)ccc2NC3(C)C)c1,u,-17.4%,i,5.1%,-20.5%
COc1ccc2[nH]c3c(NCCC4=CCCCC4)ncnc3c2c1,u,28.2µM*,i,-4.1%,-6.7%[15.4 µM]
CC(C)c1cccc(OCCN2CCCC2)c1,0.631µM*,15.7%,i,-1.1%,u
COc1ccc(NC(=O)c2ccc(-c3ccc([N+](=O)[O-])cc3)o2)cc1OC,2.2%,35.5µM*,x,u,7.8%
Cc1ccc(OCCn2c(=S)[nH]c3ccccc32)c(C(C)C)c1,31.6µM*,-17.3%,i,-14.4%,0.8%
C=CCSc1ccccc1NC(=O)c1cc(C)cc(C)c1,35.5µM*,x,x,x,x
O=C(O)CCc1ccsc1,10.2%,x,x,x,x
COC(=O)c1ccc2nc(-c3ccco3)c(Cc3cccc(Cl)c3)n2c1,15.8µM*,x,i,x,x
SMILES,ALOX12 inh,gsp antag,FUS yeast rescue,Mito fusion yeast,gsp ag
O=c1oc2cc(O)c(Cl)cc2c2ccccc12,-5.4%,-2.5%,x,u,2.24µM*
CCCOc1ccc(/C=N/Nc2ccc(C(=O)O)cc2)c(OCCC)c1,u,10µM*,u,0.4%,-14.4%[15.4 µM]
CC(=O)Nc1ccc(-c2csc(NC(C)(C)C)n2)cc1,10µM*,x,x,x,x
CCCCn1c(N)c(N(CCOC)C(=O)c2oc3ccc(Br)cc3c2C)c(=O)[nH]c1=O,u,3.5%,15.8µM*,x,-5.1%
CCN(CC)CCNc1ncnc2c1[nH]c1ccc(OC)cc12,x,x,x,-0.7%,x
Cc1cc(C)cc(N2CC(c3nc4ccccc4n3CCN3CCOCC3)CC2=O)c1 (stereo not given),9.8%,x,x,x,x
COc1ccc(-c2csc(NC(=O)c3ccc(C(C)(C)C)cc3)c2C(=O)O)cc1,x,31.6µM*,i,x,-1.4%[15.4 µM]
Cc1ccc(S(=O)(=O)N(C)CC(=O)Nc2nc3ccccc3s2)cc1,-18.5%,u,i,u,2.3%
CCC1=C[C@@H]2CN(C1)Cc1c([nH]c3ccccc13)[C@@](C(=O)OC)(c1cc3c(cc1OC)N(C)[C@@H]1[C@@](O)(C(=O)OC)[C@H](OC(C)=O)[C@]4(CC)C=CCN5CC[C@]31[C@@H]54)C2,4.32µM*,x,x,x,x
N#CCCN1CCN(C(C(=O)O)c2cn(CCC(=O)O)c3cc(Br)ccc23)CC1 (stereo not given),-64.4%,x,x,x,x
CCCn1nc(C(=O)OCC(=O)c2ccc3c(c2)NC(=O)CO3)c2ccccc2c1=O,59.5%,6.31µM*,i,-4.7%,-2.0%
O=C(Nc1nccs1)c1cc(-c2ccco2)nc2ccccc12,44.7µM*,7.1%,i,-4.6%,18.8%
O=C1CC(c2ccccc2)c2ncn(-c3cc(F)ccc3F)c2N1 (stereo not given),5.01µM*,x,x,x,x
CCN(CC)c1ccc(-c2nnc(SCc3ncc(-c4ccccc4)o3)o2)cc1,12.5%,x,x,x,x
O=C(N/N=C/c1ccc(-c2cccc([N+](=O)[O-])c2)o1)c1ccccc1O,-9.6%,50.1µM*,i,1.0%,-23.2%
CN1CCCCCCN(S(=O)(=O)c2cccs2)[C@H]2CCC[C@H]2C1=O,-2.5%,x,x,x,x
CC1(C)Cc2c(C#N)c(N3CCN(C(=O)c4ccco4)CC3)nc(-c3ccco3)c2CS1,2.4%,6.5%,u,20.6%,22.7%
CCOC(=O)c1ccc(NC(=O)CCS(=O)(=O)c2ccc3c(c2)CC(C)N3C(=O)CC)cc1 (stereo not given),-1.3%,x,x,x,x
CC(CCc1ccccc1)NC(=O)/C=C/c1ccc(F)cc1 (stereo not given),x,x,x,11.2µM*,x
Cc1cc(=O)n(CC(=O)Nc2cccc(Cl)c2C)c(N2CCN(c3ccccc3)CC2)n1,-10.4%,x,x,x,x
CCCn1cc2c3c(cccc31)CN(C(=O)c1cccc(F)c1)CC2,5.3%,x,x,x,x
CC(C)Oc1ccc(/C=N/NC(N)=S)cc1,u,14.0%,i,-2.1%,-4.6%
Cc1ccc(NC(=O)CSc2cn(C)c3ccccc23)cc1,-26.9%,x,x,x,x
O=C(Nc1ccc(Cl)cc1)C1CCCN(c2ncnc3nc[nH]c23)C1 (stereo not given),-1.4%,x,x,x,x
COCC1CCN(Cc2c(C(=O)N3CCc4ccccc4C3)nc3ccc(Cl)cn23)C1 (stereo not given),-3.5%,-19.9%,7.08µM*,1.3%,u
SMILES,ALOX12 inh,gsp antag,FUS yeast rescue,Mito fusion yeast,gsp ag
COc1ccc(N/C=C2\CCOC2=O)cc1,-16.2%,-12.5%,u,-0.7%,-49.2%
NC(=S)c1ccc(S(N)(=O)=O)cc1,3.16µM*,x,x,x,x
COC(=O)C1=C(O)/C(=C\c2ccc(CNS(=O)(=O)c3ccc(Cl)cc3)o2)N=C1C,50.1µM*,-3.5%,u,-1.7%,-4.8%
CNC(=O)[C@@H](C1CCCCC1)N1CCC[C@H]1C(=O)N1CCN(C)CC1,0.4%[176 µM],x,x,x,x
S=C(NCCc1ccccc1)Nc1ccccn1,22.4µM*,8.7%,x,-5.0%,6.0%
CC(=O)Nc1ccc(C(=O)COC(=O)c2nc3nc(C)cc(C)n3n2)cc1,39.8µM*,13.5%,u,6.8%,38.2%
CCC(=O)N1CCN(c2nc(-c3ccco3)c3c(c2C#N)CC(C)(C)SC3)CC1,20µM*,x,x,x,x
Cc1ccc(-c2cnc(-c3ccccc3C(=O)OCC(=O)N(CCC#N)CCC#N)o2)cc1,-18.3%,x,x,x,x

# Screens (PubChem)
